Cycloheximide cs = Cycloheximide Counterscreen for Small Molecule Inhibitors of Shiga Toxin; max response, %; AID 2314, 2010; 12% of 300,000 active; cell reporter, cycloheximide protein synthesis inhibition counterscreen; in the data active means max response mostly above about 13%, no sharp cut-off; inactive means mostly below about 14%; further: read at 38.3 µM for the half of the compounds with a filed dose
Shiga inhibitor = A qHTS for Small Molecule Inhibitors of Shiga Toxin; Vero cells, Shiga toxin protein synthesis inhibition reporter; inhibition, % at 38.7 µM; 9.2% of 290,000 active; in the data active means inhibition mostly above about 28%, no sharp cut-off; inactive means mostly below about 43%
Pf growth 48h = Primary qHTS for delayed death inhibitors of the malarial parasite plastid, 48 hour incubation. P. falciparum luciferase growth in erythrocytes, 48 h. AID 504832, 2011. Potency, µM (doses to about 28.7 µM), usual class: inhibitors. 5.9% of 310,000 active
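First compound was added to culture medium, then infected red cells at 0.1% parasitemia and 2% hematocrit (final). After incubation at 37 C under 5% CO2, luciferase detection reagent was dispensed and light output recorded.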
NS1 function inh = qHTS Assay for Inhibitors of Influenza NS1 Protein Function; Potency, µM (series often up to 46.1 µM); 0.4% of 270,000 active; AID 2326, 2010; calls by dose curve; further: actives are rising curves; nearly all actives have a fitted effect of over 50% in size
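In this qHTS, NS1 from influenza A is expressed in budding yeast, where it slows growth. Cells are switched from glucose to 2% galactose medium (pH 6.0, -URA), treated with compound, and growth recovery is read at OD600.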
Pf growth 96h = Primary qHTS for delayed death inhibitors of the malarial parasite plastid, 96 hour incubation; P. falciparum luciferase reporter growth, 96 h; Potency, µM (titrated, usually from 28.7 µM), actives largely listed as inhibitors; 6.9% of 320,000 active; AID 504834, 2011
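Erythrocytes infected with luciferase-expressing P. falciparum were dispensed at 2% hematocrit and 0.05% parasitemia (final), then incubated with compounds 96 hours at 37 C in 5% CO2. Luminescence after detection reagent addition reported growth.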
Each line names hits and unclear results; the compound was inactive in the other large screens. A selection: hits, their analogues and other compounds. The true share with any hit is near 21%. Unless noted, the call rests on the fitted dose curve; in most records, active means well fitted inhibition curve with a large enough effect; inconclusive means small, poorly fitted or top-dose-only effect, or another doubt; inactive means no such curve, though single readings can be large or run the other way.

Cc1ccc(-c2csc(NC(=O)Cc3ccc(F)cc3)n2)o1	Cycloheximide cs 15 (no result: NS1 function inh)
c1ccn2c(SCc3ccc4c(c3)OCCO4)nnc2c1	Cycloheximide cs 51.3, Shiga inhibitor 98.1
CCN(CC(=O)Nc1cc(Cl)ccc1C)C(=O)c1ccc2c(=O)n3c(nc2c1)CCC3	Pf growth 48h inconclusive (no result: Cycloheximide cs, Shiga inhibitor, NS1 function inh)
CCOc1ccc(C2=Nn3c(nnc3-c3ccccc3OC)SC2)cc1	Pf growth 48h 13µM, Pf growth 96h inconclusive
O=C(Nc1cnn(Cc2ccc(Cl)c(Cl)c2)c1)C12CC3CC(CC(C3)C1)C2	Pf growth 48h 13µM, Pf growth 96h 7.4µM
COc1ccccc1Nc1ncnc2c1cnn2-c1cccc(C)c1	Cycloheximide cs 51, Shiga inhibitor 83
Cc1noc(/C=C/Nc2ccc(F)cc2F)c1[N+](=O)[O-]	Cycloheximide cs 53, Shiga inhibitor 141 (no result: NS1 function inh)
O=C(Cc1ccccc1[N+](=O)[O-])Nc1ccc(S(=O)(=O)N2CCCC2)cc1	Pf growth 96h inconclusive
Cc1ccc(S(=O)(=O)N(C)CC(=O)N2CC(C)OC(C)C2)cc1 (stereo unspecified)	none
O=C(NCCCn1ccnc1)c1cc2c(ccc3ccccc32)o1	Cycloheximide cs 31 (no result: NS1 function inh)
CCOc1cc(C2Nc3ccccc3C(=O)N2c2ccccc2)ccc1O (stereo unspecified)	Cycloheximide cs 19.2, Pf growth 96h inconclusive (no result: Pf growth 48h)
COC(=O)c1ccc(C2c3c(oc4ccc(Cl)cc4c3=O)C(=O)N2CCN2CCOCC2)cc1 (stereo unspecified)	Pf growth 48h inconclusive
CCOC(=O)c1c(C)[nH]c(C(=O)N2CCC(C(=O)OCC)CC2)c1C	none
Cc1ccc2c(c1)c1c3n2CCN(CC(N)=O)C3CCC1 (stereo unspecified)	Pf growth 48h 13.1µM
Cc1ccc(-n2nnnc2SCC(=O)N2CCc3ccccc3C2)c(C)c1	Pf growth 48h inconclusive, Pf growth 96h 13µM
c1ccc(C(c2ccccc2)N2CCN(C(c3ccccn3)c3nnnn3C3CCCC3)CC2)cc1 (stereo unspecified)	Pf growth 96h 4.65µM
COc1ccc(-c2nn(-c3ccccc3)cc2/C=N/Nc2cccc(C(=O)O)c2)cc1	Cycloheximide cs 55.5, Shiga inhibitor 107.8 (no result: NS1 function inh)
Cc1cc(C)c(NC(=O)C2CCCCN2C)c(C)c1 (stereo unspecified)	none (no result: Pf growth 48h)
CCOC(=O)c1c(C)[nH]c(C(=O)CN(C)CC(=O)Nc2ccccc2C(F)(F)F)c1C	Pf growth 48h inconclusive (no result: Cycloheximide cs, Shiga inhibitor, NS1 function inh)
O=C(Nc1ccncc1)C1CCN(S(=O)(=O)c2ccccc2C(F)(F)F)CC1	Pf growth 48h inconclusive, Pf growth 96h 3.3µM
CC(OC(=O)Nc1cccc(Cl)c1)C(=O)O (stereo unspecified)	none
COc1cccc(-c2nn(-c3ccccc3)cc2CNC(C)Cn2cncn2)c1 (stereo unspecified)	Cycloheximide cs 34, Shiga inhibitor 111, Pf growth 96h 10µM
COc1ccc(NC(=O)c2cc(=O)[nH]c3ccccc23)cc1	none
Cc1nc2cc(C(F)(F)F)ccc2n1C1CCN(Cc2nnnn2CCc2ccccc2)CC1	Pf growth 48h 13µM
CC(C)CC(NC(N)=O)C(=O)NCc1ccc(Cl)cc1 (stereo unspecified)	none (no result: NS1 function inh)
COCCCN1C(=O)c2ccc(C(=O)Nc3ccccc3OC)cc2C1=O	Pf growth 96h 4.7µM
CCN(CC)CCCN1C(=O)C(=O)/C(=C(/O)c2ccc3c(c2)OCCO3)C1c1ccco1 (stereo unspecified)	Cycloheximide cs 46
CN(C(=O)c1ccc(NC(=O)Cc2cccc(NC(=O)C3CCCN(C(=O)C4CC4)C3)c2)cc1)C1CCCC1 (stereo unspecified)	Pf growth 48h 14.7µM, Pf growth 96h inconclusive (no result: Cycloheximide cs, Shiga inhibitor, NS1 function inh)
COC(=O)C1C(=O)C2=C(CC1C)Nc1ccccc1NC2c1cccs1 (stereo unspecified)	Pf growth 96h inconclusive (no result: NS1 function inh)
CCN(CC)CCC#CC(O)(c1ccccc1)c1ccccc1	Pf growth 96h 9.3µM
COc1ccc(CC(=O)Nc2cccc(-c3nnc(-c4ccco4)o3)c2)cc1	Pf growth 48h inconclusive
COc1cc(Cl)c(C)cc1NC(=O)COC(=O)C1=COCCO1	none (no result: Cycloheximide cs, Shiga inhibitor, NS1 function inh)
CCOC(=O)c1oc2ccc(CNC(C)(C)C)c(Cl)c2c1C	Cycloheximide cs 16, Shiga inhibitor 27, Pf growth 96h inconclusive
c1ccc(CSc2nnc(SCc3ccccn3)s2)nc1	Cycloheximide cs 30.4, Shiga inhibitor 59.1
O=C(CSc1nc(C2CC2)nc2ccccc12)NCc1ccc2c(c1)OCO2	none
O=C(NCCc1cnn(-c2ccccc2)c1)c1cc(COc2c(F)cccc2F)on1	Cycloheximide cs 27, Shiga inhibitor 68, Pf growth 48h inconclusive, Pf growth 96h inconclusive
Cc1cccc(NC(=S)NNC(=O)c2ccc(O)cc2O)c1C	Cycloheximide cs 20.3, Shiga inhibitor 35.3, Pf growth 48h inconclusive
CC(=O)Nc1cccc2c1C(=O)N(c1cccc(OC(C)=O)c1)C2=O	none (no result: NS1 function inh)
NCCCCCCCCCCN	none (no result: Cycloheximide cs, Shiga inhibitor, Pf growth 48h, Pf growth 96h)
CN(Cc1ccccc1)C(=O)CN1C(=O)c2ccccc2C1=O	none (no result: Shiga inhibitor)
CCOC(=O)C1=C(c2ccccc2)NC(N)=NC1c1ccc(OCc2ccc(Cl)cc2)c(OC)c1 (stereo unspecified)	Shiga inhibitor 29.5, Pf growth 48h 1.47µM, Pf growth 96h 1.65µM
Nc1ccc(N2CCN(c3ccc(Cl)c(Cl)c3)CC2)cc1	Shiga inhibitor 24.2, NS1 function inh inconclusive, Pf growth 96h inconclusive
COc1ccc(C(=O)N2c3ccccc3CC2C)cc1OC (stereo unspecified)	none
COc1ccc(-c2cc(=S)ss2)cc1	Pf growth 96h inconclusive (no result: Cycloheximide cs, Shiga inhibitor, NS1 function inh)
CCOc1ccccc1CNC(=O)C1CCN(c2nn3c(=O)cc(C)nc3s2)CC1	none
CN(Cc1ccccc1)S(=O)(=O)c1ccc2[nH]cc(C(=O)NCC3CCCO3)c(=O)c2c1 (stereo unspecified)	Pf growth 96h 0.93µM
COc1ccc(-n2nnnc2-c2cccnc2)cc1	Pf growth 96h 9.3µM
COc1cccc(N(CC(=O)N2CCCC2)S(C)(=O)=O)c1	Pf growth 96h inconclusive (no result: Shiga inhibitor)
CC(C)c1ccc2occ(-c3nn[nH]n3)c(=O)c2c1	none
COc1ccccc1NC(=O)Cc1coc2cc(C)ccc12	Cycloheximide cs 24 (no result: Pf growth 48h)
COc1ccc(-c2cc(=O)oc3c(C)c(OC(C)C(=O)NCc4ccccn4)ccc23)cc1 (stereo unspecified)	Pf growth 48h inconclusive, Pf growth 96h inconclusive
CC(C)c1nnc(NC(=O)CSc2nc3ccccc3[nH]2)s1	none (no result: NS1 function inh)
CCN(CC)C(C)C(=O)c1ccccc1 (stereo unspecified)	none (no result: Cycloheximide cs, Shiga inhibitor, NS1 function inh)
Cc1nnc2n(-c3ccccc3)c(=O)c3c4c(sc3n12)COC(C)(C)C4	none
CC1(C)O[C@@H]2C[C@H]3[C@@H]4CCC5=CC(=O)CC[C@]5(C)[C@@]4(F)[C@@H](O)C[C@]3(C)[C@]2(C(=O)CCl)O1	Pf growth 48h 2.6µM, Pf growth 96h 3.3µM (no result: Cycloheximide cs, Shiga inhibitor, NS1 function inh)
COc1ccc(OC)c(NC(=O)c2ccccc2NC(=O)c2ccco2)c1	Pf growth 48h 3.29µM
